Compounds without any hit were thinned out: in the full panel of roughly 83,000, 20% have a hit.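 Assay: single dose, 48 h. Readout: percent growth (0 = no net growth; negative = cell death). Active: <10.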 Unmarked numbers belong to inactive results. The source made the active and inactive calls.

Among the test systems are HCT-15 colon; HT29 colon; SNB-75 CNS; SNB-19 CNS; U251 CNS; SK-MEL-5 melanoma; UACC-62 melanoma; SK-MEL-28 melanoma; SK-MEL-2 melanoma; EKVX NSCLC; SN12C renal; UO-31 renal; TK-10 renal; ACHN renal; CAKI-1 renal; A498 renal; CCRF-CEM leukemia; MOLT-4 leukemia; LOX IMVI melanoma; PC-3 prostate.
What all share (assay): NCI-60 one-dose screen, 48 h (100 = growth as untreated, 0 = no growth, -100 = all killed)
What all share (conditions): 10 µM unless noted

Consider `CO/N=C(/C)c1ccc(NC(=O)CSc2nnc(-c3ccncc3)n2-c2ccccc2)cc1`, for which the growth is 73% in the test with HCT-15 colon; 78% in the test with HT29 colon; -16.6% (active) in the test with SNB-75 CNS; 30.4% with SNB-19 CNS; 17.4% in the test with U251 CNS; 25.2% with SK-MEL-5 melanoma. Besides, the growth in the test on UACC-62 melanoma was 26.1%; with SK-MEL-28 melanoma, 64.9%; in the test with SK-MEL-2 melanoma, 67.6%; with EKVX NSCLC it was 64.3%; in the test on SN12C renal it was 36.1%; with UO-31 renal, 9.43% (active). Moreover, the growth in the test with TK-10 renal is -15.3% (active); in the test on ACHN renal, 10.1%; with CAKI-1 renal, 26.8%; in the test with A498 renal, 89.7%; with CCRF-CEM leukemia, 91.6%; with MOLT-4 leukemia, 92.2%.
In the case of `Cc1cc(N)c2cc(NC(=O)/C=C\c3ccccc3Cl)ccc2n1`, the growth with HCT-15 colon was 10.9%; with HT29 colon, -64.4% (active); in the test with SNB-75 CNS it was -90.8% (active); in the test with SNB-19 CNS, -86.3% (active); with U251 CNS it was -85.9% (active); in the test on SK-MEL-5 melanoma it was -94.9% (active). For the same compound, the growth in the test with UACC-62 melanoma is -80.9% (active); with LOX IMVI melanoma it was -75.1% (active); with SK-MEL-28 melanoma, -96.1% (active); in the test with SK-MEL-2 melanoma, -72.5% (active); in the test on EKVX NSCLC it was -71.8% (active); in the test on SN12C renal it was -81.7% (active). Also, the growth with UO-31 renal is -72.1% (active); in the test with TK-10 renal, -90% (active); in the test with ACHN renal, -85% (active); in the test with CAKI-1 renal, -76% (active); in the test on A498 renal, -88.3% (active); in the test on CCRF-CEM leukemia, -74.2% (active). In addition, the growth with MOLT-4 leukemia was -53.2% (active).
Consider `Cc1ccc(NC(=S)NNC(=S)NNc2ccccc2)cc1C`, for which the growth in the test on HCT-15 colon was 103%; with HT29 colon, 104%; in the test with SNB-75 CNS, 107%; in the test on SNB-19 CNS it was 106%; with U251 CNS, 96.8%; in the test with SK-MEL-5 melanoma, 95.7%. The growth in the test on UACC-62 melanoma was 104%; with LOX IMVI melanoma, 106%; in the test on SK-MEL-28 melanoma, 115%; in the test with SK-MEL-2 melanoma it was 91.2%; with EKVX NSCLC, 108%; with SN12C renal, 101%. In addition, the growth in the test with UO-31 renal is 77.2%; with TK-10 renal it was 104%; in the test with ACHN renal, 99.1%; in the test on CAKI-1 renal, 95%; in the test with A498 renal it was 93.7%; in the test on CCRF-CEM leukemia it was 44.4%. The growth with MOLT-4 leukemia is 45%.
As for `Cc1cc(Cl)ccc1Nc1nc(C(F)(F)F)ccc1C(=O)N/N=C/c1ccc([N+](=O)[O-])cc1`, the growth is -1.51% (active) with HCT-15 colon; -26.6% (active) with HT29 colon; -12.2% (active) in the test with SNB-75 CNS; 22.7% in the test with SNB-19 CNS; -13.9% (active) in the test on U251 CNS; 84.7% with SK-MEL-5 melanoma. In addition, the growth with UACC-62 melanoma is 12.6%; in the test with LOX IMVI melanoma it was 7.3% (active); in the test with SK-MEL-28 melanoma, 5.64% (active); in the test on SK-MEL-2 melanoma, -33.5% (active); in the test with EKVX NSCLC it was -8.42% (active); in the test with SN12C renal, 4.6% (active). Moreover, the growth in the test on UO-31 renal is -27.1% (active); in the test on TK-10 renal it was -8.71% (active); in the test on ACHN renal it was -22.9% (active); in the test with CAKI-1 renal, 2.14% (active); in the test with A498 renal, 88.9%; with CCRF-CEM leukemia, -12.9% (active). Besides, the growth in the test on MOLT-4 leukemia was -5.84% (active).
On to `O=[N+]([O-])c1ccc(N/N=C(/C(=N/Nc2ccc([N+](=O)[O-])cc2)c2ccccc2)c2ccccc2)cc1`, for which the growth was 16.9% with HCT-15 colon; 16.4% in the test on HT29 colon; 90.3% in the test on SNB-75 CNS; 93.3% in the test on SNB-19 CNS; 53.4% with U251 CNS; 82% with PC-3 prostate. Moreover, the growth with SK-MEL-5 melanoma is 86.3%; in the test with UACC-62 melanoma it was 78.6%; with SK-MEL-28 melanoma, 121%; in the test on SK-MEL-2 melanoma, 11.2%; in the test with EKVX NSCLC, 94.1%; in the test on SN12C renal, 81.4%. For the same compound, the growth in the test with UO-31 renal is 51.8%; in the test with TK-10 renal, 94.4%; in the test with ACHN renal, -1.56% (active); in the test on CAKI-1 renal, 53.7%; in the test with A498 renal, 101%; in the test with CCRF-CEM leukemia, 90.9%. In addition, in the test with MOLT-4 leukemia, the growth was 73.9%.
Regarding `O=C(Cn1cc(CN2C(=O)c3ccccc3S2(=O)=O)nn1)Nc1nc2ccccc2s1`, the growth with HCT-15 colon is 107%; with HT29 colon it was 97.9%; with SNB-75 CNS it was 81.2%; in the test on SNB-19 CNS, 98.1%; with U251 CNS it was 98.7%; with SK-MEL-5 melanoma, 104%. The growth with UACC-62 melanoma is 97.5%; in the test with LOX IMVI melanoma, 92.5%; in the test on SK-MEL-28 melanoma it was 106%; in the test with SK-MEL-2 melanoma it was 95.3%; in the test with EKVX NSCLC it was 105%; in the test on SN12C renal, 105%. In addition, the growth was 69.1% in the test on UO-31 renal; 97.5% with TK-10 renal; 90.5% in the test with ACHN renal; 89.6% with CAKI-1 renal; 108% in the test on A498 renal; 113% with CCRF-CEM leukemia. Further, the growth in the test on MOLT-4 leukemia was 115%.
Turning to `CN(Cc1ccc(C(F)(F)F)cc1)CC(O)C(=O)Nc1ccc(Cl)cc1` (stereo not given), the growth with HCT-15 colon is -15.4% (active); in the test on HT29 colon, 1.26% (active); in the test with SNB-19 CNS, 31.4%; in the test with U251 CNS it was -82.3% (active); with PC-3 prostate it was 22%; in the test on SK-MEL-5 melanoma, 8.39% (active). The growth was 29.7% in the test with UACC-62 melanoma; 85.8% in the test with SK-MEL-28 melanoma; -48.1% (active) with SK-MEL-2 melanoma; 12.6% in the test on EKVX NSCLC; -67.6% (active) in the test with SN12C renal; 12.6% in the test on UO-31 renal. Further, the growth was 24.3% with TK-10 renal; -3.15% (active) with ACHN renal; -59.6% (active) in the test on CAKI-1 renal; -4.42% (active) in the test with A498 renal; -27.4% (active) in the test on CCRF-CEM leukemia; -20.9% (active) with MOLT-4 leukemia.
As for `N#Cc1cccc(NC(=O)c2oc3ccccc3c2-c2cnn(-c3ccccc3)c2)c1`, the growth in the test with HCT-15 colon was 74.1% [50 µM]; with HT29 colon, 85.5% [50 µM]; in the test on SNB-19 CNS, 84.2% [50 µM]; in the test with U251 CNS, 85.3% [50 µM]; in the test on PC-3 prostate, -9.05% [50 µM] (active); with SK-MEL-5 melanoma, 67.7% [50 µM]. In addition, the growth in the test with UACC-62 melanoma is 75% [50 µM]; with LOX IMVI melanoma it was 77.9% [50 µM]; in the test with SK-MEL-28 melanoma, 91.9% [50 µM]; with SK-MEL-2 melanoma, 88.1% [50 µM]; in the test with EKVX NSCLC, 76.5% [50 µM]; in the test on SN12C renal it was 78.3% [50 µM]. Moreover, the growth is 59% [50 µM] in the test with UO-31 renal; 88.2% [50 µM] in the test on TK-10 renal; 80.6% [50 µM] in the test with ACHN renal; 63.2% [50 µM] in the test on CAKI-1 renal; 89.5% [50 µM] with A498 renal; -21.3% [50 µM] (active) in the test on CCRF-CEM leukemia. The growth in the test with MOLT-4 leukemia is -5.03% [50 µM] (active).

(Values after PubChem BioAssay (NCI).)
